Results on 40 compounds are retold here after PubChem BioAssay (Tox21).

Each structure is given as a SMILES string. Records with an inconclusive call do not appear. A number with no mark means an inactive call. Active and inactive are the calls of the source. Calls come from the whole dose curve; as a rule, active = well fitted cell-killing curve with a large enough effect in the repeat runs; inconclusive = weak or mixed curves, or effect the other way; inactive = flat fitted curve, though single readings scatter.
% is set by controls: 0 for no effect and ±100 for the full control effect; potency is the fitted concentration of half-maximal effect.

One assay in a line: cAMP Responsive Elements (CRE) small molecule antagonists, cell-based qHTS assay: qHTS cell viability counter screen (AID 2060913). Note: nearly all actives have a fitted effect of over 40% in size. To be noted: CRE-bla HEK293T viability, CellTiter-Glo luminescence, 5 h; series mostly up to 92.4 µM; viability change, negative = cytotoxic: at the top concentration. An outline of the steps: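 Cytotoxicity read in the same wells as the CRE-bla HEK293T antagonist assay: after 3 h compound with 0.25 uM NKH477 final and 2 h beta-lactamase substrate, CellTiter-Glo luminescence measured.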
As for `CC(C)(C)C(=O)OCOC(=O)C1N2C(=O)CC2S(=O)(=O)C1(C)C` (stereo not given), the “viability change, negative = cytotoxic” value was -0.798% [at 42.5 µM].

Take `CN1[C@@H]2CC(OC(=O)[C@H](CO)c3ccccc3)C[C@H]1[C@@H]1O[C@@H]12` (stereo not given in full): the Potency result was “inactive”.

As for `C=CCCCCCCCCC=O`, the “viability change, negative = cytotoxic” value was 4.31%.

As to `O=C(O)C(O)[C@H](O)[C@@H](O)[C@H](O)[C@H](O)CO` (stereo not given in full), the “viability change, negative = cytotoxic” value was 6.56%.

As for `CC(C)[C@H]1CC[C@@H](C)CC1=O`, the “viability change, negative = cytotoxic” value was 2.36%.

With `c1ccc(Sc2ccccc2)cc1`, the “viability change, negative = cytotoxic” value was 9.1%.

In the case of `O=C(O)c1cn(-c2ccc(F)cc2)c2cc(N3CCNCC3)c(F)cc2c1=O`, the Potency result was “inactive”.

Regarding `C[C@H]1C[C@H]2[C@@H]3CCC4=CC(=O)C=C[C@]4(C)[C@@]3(F)[C@@H](O)C[C@]2(C)[C@@]1(O)C(=O)COP(=O)(O)O`, the “viability change, negative = cytotoxic” value is -2.43%.

Turning to `O=C(Nc1cccc2c(=O)cc(-c3nn[nH]n3)oc12)c1ccc(OCCCCc2ccccc2)cc1`, the “viability change, negative = cytotoxic” value is -0.0709% [at 42.5 µM].

`O=C(O)[C@@H](O)[C@H](O)[C@H](O)[C@@H](O)C(=O)O`: the “viability change, negative = cytotoxic” value was 3.14% [at 42.5 µM].

As for `OCCCc1ccccc1`, the Potency entry was “inactive”.

Take `CCCOc1ccc(S(=O)(=O)N2CCN(CC)CC2)cc1-c1nc2c(CC)n(Cc3ccccn3)nc2c(=O)[nH]1`: the “viability change, negative = cytotoxic” value was 11.6%.

For the compound `Cc1nc2c([nH]1)c(=O)n(C)c(=O)n2Cc1ccco1`, the “viability change, negative = cytotoxic” value was 9.71% [at 42.5 µM].

Take `COc1c(Cl)ccc(Cl)c1C(=O)O`: the Potency result is “inactive”.

Consider `Cc1cccn2c(=O)c(-c3nnn[nH]3)cnc12`, for which the viability change, negative = cytotoxic is -1.68% [at 18.9 µM].

Turning to `CCCCOC(=O)c1ccccc1C(=O)OCC(CC)CCCC` (stereo not given), the “viability change, negative = cytotoxic” value was 0.274%.

With `COc1ccc([C@@H]2Sc3ccccc3N(CCN(C)C)C(=O)[C@@H]2OC(C)=O)cc1`, the “viability change, negative = cytotoxic” value is -1.51% [at 42.5 µM].

For the compound `O=C(O)c1ccc(-n2nc(-c3ccccc3O)nc2-c2ccccc2O)cc1`, the “viability change, negative = cytotoxic” value was -0.0259% [at 42.5 µM].

`CC1CCC(C(C)CS)CC1S` (stereo not given): the “viability change, negative = cytotoxic” value is -0.615%.

Consider `O=C(O)CSCC(=O)NC1CCSC1=O` (stereo not given), for which the “viability change, negative = cytotoxic” value is -0.345% [at 42.5 µM].

Take `CC(=O)OCC(=O)[C@@]12OC(C)(C)O[C@@H]1C[C@H]1[C@@H]3C[C@H](F)C4=CC(=O)C=C[C@]4(C)[C@@]3(F)[C@@H](O)C[C@@]12C`: the “viability change, negative = cytotoxic” value was -6.12% [at 42.5 µM].

On to `CCCCCC(=O)O`, for which the Potency entry is “inactive”.

On to `CCO[Si](CC)(OCC)OCC`, for which the “viability change, negative = cytotoxic” value was 0.0341%.

Take `CCCC(=O)OCCc1ccccc1`: the “viability change, negative = cytotoxic” value is 9.5%.

Turning to `CCc1cccc2c(CCO)c[nH]c12`, the “viability change, negative = cytotoxic” value is 3.07% [at 42.5 µM].

For `CC(C)C/C=C(\C=O)c1ccccc1`, the “viability change, negative = cytotoxic” value was -22.3%.

For `Nc1ccncc1N`, the “viability change, negative = cytotoxic” value is -0.152% [at 42.5 µM].

For `CC1(C)CC(=O)CC(C)(C)N1`, the “viability change, negative = cytotoxic” value is -5.86%.

Take `CNC(=O)N(c1ccccc1)c1ccccc1`: the “viability change, negative = cytotoxic” value was 0.18%.

Regarding `NS(=O)(=O)c1cc2c(cc1Cl)NC(CC1CCCC1)NS2(=O)=O` (stereo not given), the “viability change, negative = cytotoxic” value was 3.89% [at 42.5 µM].

As to `C=C[Si](OC(=C)C)(OC(=C)C)OC(=C)C`, the “viability change, negative = cytotoxic” value is 10.8%.

Take `CC(C)(C)C(=O)CC(=O)C(C)(C)C`: the “viability change, negative = cytotoxic” value was 23.5%.

Regarding `Nc1ccccc1O`, the “viability change, negative = cytotoxic” value was 2.63%.

On to `COc1cc(-c2nc(NC(=O)c3cc4cc(C)cc(C)c4n3CC(=O)O)sc2CCC2CCCCC2)c(OC)cc1Cl`, for which the Potency is 25 µM (active).

On to `CCN[C@H]1C[C@H](C)S(=O)(=O)c2sc(S(N)(=O)=O)cc21`, for which the “viability change, negative = cytotoxic” value was -0.268% [at 42.5 µM].

Take `CCCCCCC#CC(=O)OC`: the “viability change, negative = cytotoxic” value was -4.54%.

On to `CCN1CCN(c2cc(-c3ccc(F)cc3)c3c(n2)CCCCCC3)CC1`, for which the viability change, negative = cytotoxic is -3.64% [at 18.9 µM].

Turning to `CN1C(=O)CC(c2ccccc2)C1=O` (stereo not given), the “viability change, negative = cytotoxic” value is 7.01% [at 42.5 µM].

On to `OC[C@@H](O)[C@H](O)[C@H](O)[C@@H](O)CO`, for which the Potency entry was “inactive”.

On to `O=c1cc(-c2ccc(O)cc2)oc2cc(O)cc(O)c12`, for which the Potency result was “inactive”.

A short description of the next assay: cAMP Responsive Elements (CRE) small molecule agonists, cell-based qHTS assay: qHTS cell viability counter screen (AID 2060914). Note: nearly all actives have a fitted effect of over 50% in size. To be noted: CRE-bla HEK293T viability, CellTiter-Glo luminescence, 5 h; series mostly up to 92.4 µM; activity change, negative = cytotoxicity: at the top concentration. An outline of the steps: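 In the same wells as the reporter read, viability of CRE-bla HEK 293T cells was quantified by CellTiter-Glo luminescence after a 3 h compound exposure.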
`CC(C)(C)C(=O)OCOC(=O)C1N2C(=O)CC2S(=O)(=O)C1(C)C` (stereo not given): the “activity change, negative = cytotoxicity” value is -0.023% [at 42.5 µM].

Consider `CN1[C@@H]2CC(OC(=O)[C@H](CO)c3ccccc3)C[C@H]1[C@@H]1O[C@@H]12` (stereo not given in full), for which the Potency entry was “inactive”.

In the case of `C=CCCCCCCCCC=O`, the “activity change, negative = cytotoxicity” value was -0.223%.

Take `O=C(O)C(O)[C@H](O)[C@@H](O)[C@H](O)[C@H](O)CO` (stereo not given in full): the “activity change, negative = cytotoxicity” value is 1.1%.

For `CC(C)[C@H]1CC[C@@H](C)CC1=O`, the “activity change, negative = cytotoxicity” value is -1.07%.

As for `c1ccc(Sc2ccccc2)cc1`, the “activity change, negative = cytotoxicity” value was -8.84%.

For `O=C(O)c1cn(-c2ccc(F)cc2)c2cc(N3CCNCC3)c(F)cc2c1=O`, the Potency result was “inactive”.

Turning to `C[C@H]1C[C@H]2[C@@H]3CCC4=CC(=O)C=C[C@]4(C)[C@@]3(F)[C@@H](O)C[C@]2(C)[C@@]1(O)C(=O)COP(=O)(O)O`, the “activity change, negative = cytotoxicity” value was 5.13%.

For `O=C(Nc1cccc2c(=O)cc(-c3nn[nH]n3)oc12)c1ccc(OCCCCc2ccccc2)cc1`, the “activity change, negative = cytotoxicity” value was -10.2% [at 42.5 µM].

As to `O=C(O)[C@@H](O)[C@H](O)[C@H](O)[C@@H](O)C(=O)O`, the “activity change, negative = cytotoxicity” value was -7.87% [at 42.5 µM].

Take `OCCCc1ccccc1`: the Potency result was “inactive”.

Turning to `CCCOc1ccc(S(=O)(=O)N2CCN(CC)CC2)cc1-c1nc2c(CC)n(Cc3ccccn3)nc2c(=O)[nH]1`, the “activity change, negative = cytotoxicity” value is 16.9%.

With `Cc1nc2c([nH]1)c(=O)n(C)c(=O)n2Cc1ccco1`, the “activity change, negative = cytotoxicity” value is 1.93% [at 42.5 µM].

`COc1c(Cl)ccc(Cl)c1C(=O)O`: the Potency entry is “inactive”.

Consider `Cc1cccn2c(=O)c(-c3nnn[nH]3)cnc12`, for which the activity change, negative = cytotoxicity was -13.9% [at 18.9 µM].

Turning to `CCCCOC(=O)c1ccccc1C(=O)OCC(CC)CCCC` (stereo not given), the “activity change, negative = cytotoxicity” value is -12.2%.

Regarding `COc1ccc([C@@H]2Sc3ccccc3N(CCN(C)C)C(=O)[C@@H]2OC(C)=O)cc1`, the “activity change, negative = cytotoxicity” value is -3.22% [at 42.5 µM].

As for `O=C(O)c1ccc(-n2nc(-c3ccccc3O)nc2-c2ccccc2O)cc1`, the “activity change, negative = cytotoxicity” value was 8.46% [at 42.5 µM].

For `CC1CCC(C(C)CS)CC1S` (stereo not given), the “activity change, negative = cytotoxicity” value is 0.454%.

On to `O=C(O)CSCC(=O)NC1CCSC1=O` (stereo not given), for which the “activity change, negative = cytotoxicity” value is 1.31% [at 42.5 µM].

On to `CC(=O)OCC(=O)[C@@]12OC(C)(C)O[C@@H]1C[C@H]1[C@@H]3C[C@H](F)C4=CC(=O)C=C[C@]4(C)[C@@]3(F)[C@@H](O)C[C@@]12C`, for which the “activity change, negative = cytotoxicity” value was -4.71% [at 42.5 µM].

For `CCCCCC(=O)O`, the “activity change, negative = cytotoxicity” value was 0.66%.

Turning to `CCO[Si](CC)(OCC)OCC`, the “activity change, negative = cytotoxicity” value is -10.9%.

On to `CCCC(=O)OCCc1ccccc1`, for which the “activity change, negative = cytotoxicity” value was 18.8%.

Regarding `CCc1cccc2c(CCO)c[nH]c12`, the “activity change, negative = cytotoxicity” value is 8.36% [at 42.5 µM].

For the compound `CC(C)C/C=C(\C=O)c1ccccc1`, the “activity change, negative = cytotoxicity” value is -14%.

Turning to `Nc1ccncc1N`, the “activity change, negative = cytotoxicity” value was 3.31% [at 42.5 µM].

With `CC1(C)CC(=O)CC(C)(C)N1`, the “activity change, negative = cytotoxicity” value is -6.66%.

`CNC(=O)N(c1ccccc1)c1ccccc1`: the “activity change, negative = cytotoxicity” value was -1.67%.

In the case of `NS(=O)(=O)c1cc2c(cc1Cl)NC(CC1CCCC1)NS2(=O)=O` (stereo not given), the “activity change, negative = cytotoxicity” value is 9.85% [at 42.5 µM].

Regarding `C=C[Si](OC(=C)C)(OC(=C)C)OC(=C)C`, the “activity change, negative = cytotoxicity” value was 8.61%.

`CC(C)(C)C(=O)CC(=O)C(C)(C)C`: the “activity change, negative = cytotoxicity” value is -3.55%.

Regarding `Nc1ccccc1O`, the “activity change, negative = cytotoxicity” value was 3.27%.

Consider `COc1cc(-c2nc(NC(=O)c3cc4cc(C)cc(C)c4n3CC(=O)O)sc2CCC2CCCCC2)c(OC)cc1Cl`, for which the Potency is 25 µM (active).

Consider `CCN[C@H]1C[C@H](C)S(=O)(=O)c2sc(S(N)(=O)=O)cc21`, for which the “activity change, negative = cytotoxicity” value was 13.9% [at 42.5 µM].

On to `CCCCCCC#CC(=O)OC`, for which the “activity change, negative = cytotoxicity” value was 14.1%.

For the compound `CCN1CCN(c2cc(-c3ccc(F)cc3)c3c(n2)CCCCCC3)CC1`, the activity change, negative = cytotoxicity was -20.1% [at 18.9 µM].

For the compound `CN1C(=O)CC(c2ccccc2)C1=O` (stereo not given), the “activity change, negative = cytotoxicity” value was 5.59% [at 42.5 µM].

`OC[C@@H](O)[C@H](O)[C@H](O)[C@@H](O)CO`: the Potency entry is “inactive”.

Take `O=c1cc(-c2ccc(O)cc2)oc2cc(O)cc(O)c12`: the Potency entry was “inactive”.
